From PubChem
CtBP-E1A inh: qHTS Assay for Inhibitors of the CtBP/E1A Interaction. AlphaScreen GST-E1A/His-CtBP binding, 1536-well; active compounds read low. activity change, % (no concentration beside the values). 340,000 compounds, 0.49% hits; in the data active = activity change below about -65%; inconclusive = mostly about -30% to -63%
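Homogeneous bead-based format: GST-tagged E1A captured on glutathione donor beads, His-tagged CtBP on nickel acceptor beads; compounds precede bead addition by 2 h at 37 °C.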
TDP1 cell CPT: qHTS for Inhibitors of human tyrosyl-DNA phosphodiesterase 1 (TDP1): qHTS in cells in presence of CPT | chicken DT40 Tdp1-/-;hTDP1 cells + 20 nM CPT, ATP luminescence, 48 h | Potency, µM (doses to about 46.2 µM), for the others: top-dose activity change, negative = growth inhibition, actives largely listed as inhibitors | 420,000 compounds, 12% hits | AID 686979, 2013; also: potency is read from the fitted curve at half-maximal effect; nearly all actives have a fitted effect of over 55% in size
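Chicken DT40 Tdp1-/- cells stably complemented with human TDP1 were seeded at 400 cells/well in medium containing 20 nM camptothecin, exposed to pin-transferred compounds, and grown at 37 °C for at least 48 hr. Viability was read as ATP luminescence.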
Six1-Eya2 blk: qHTS Assay for Inhibitors of the Six1/Eya2 Interaction; AlphaScreen GST-Six1/His-Eya2 binding, biochemical; active compounds read low; 360,000 compounds, 0.56% hits; AID 651725, 2012; activity change, % (test concentration not listed); Homeobox protein SIX1 (Homo sapiens) + Protein phosphatase EYA2 (Homo sapiens), …; in the data active = activity change below about -65%; inconclusive = mostly about -30% to -63%
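AlphaScreen with GST-Six1 and His-Eya2 (5X mix: 250 nM and 500 nM), glutathione donor and nickel acceptor beads; buffer 50 mM Tris pH 8.0, 300 mM NaCl, 1 mM TCEP; 1 h at 37 C in the dark.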
IL1B secr inh: qHTS for Inhibitors of Inflammasome Signaling: IL-1-beta AlphaLISA Primary Screen | activity change, % at 57.5 µM | 360,000 compounds, 4.7% hits | AID 743279, 2014 | THP-1 LPS/ATP IL-1B secretion, AlphaLISA, 16 h; active compounds read low; in the data active = activity change below about -50%; inconclusive = mostly about -30% to -49%
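THP-1 cells pretreated 1 hr with compounds (up to 57.5 uM final), then stimulated with LPS (250 ng/mL final) plus ATP (1.25 mM final); secreted IL-1B measured by AlphaLISA after 16 hr, decreased signal indicating inhibition.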
TDP1 block: qHTS Assay for Inhibitors of Tyrosyl-DNA Phosphodiesterase (TDP1); Tyrosyl-DNA phosphodiesterase 1 (Homo sapiens), Q9NUW8; recombinant TDP1, AlphaScreen DNA substrate cleavage; Potency, µM (top dose mostly 130 µM), without a hit: top-dose activity change, negative = inhibition, usual class: inhibitors; 350,000 compounds, 0.28% hits; also: potency is read from the fitted curve at half-maximal effect; nearly all actives have a fitted effect of over 40% in size
Target sequence (Q9NUW8 whole entry, looked up): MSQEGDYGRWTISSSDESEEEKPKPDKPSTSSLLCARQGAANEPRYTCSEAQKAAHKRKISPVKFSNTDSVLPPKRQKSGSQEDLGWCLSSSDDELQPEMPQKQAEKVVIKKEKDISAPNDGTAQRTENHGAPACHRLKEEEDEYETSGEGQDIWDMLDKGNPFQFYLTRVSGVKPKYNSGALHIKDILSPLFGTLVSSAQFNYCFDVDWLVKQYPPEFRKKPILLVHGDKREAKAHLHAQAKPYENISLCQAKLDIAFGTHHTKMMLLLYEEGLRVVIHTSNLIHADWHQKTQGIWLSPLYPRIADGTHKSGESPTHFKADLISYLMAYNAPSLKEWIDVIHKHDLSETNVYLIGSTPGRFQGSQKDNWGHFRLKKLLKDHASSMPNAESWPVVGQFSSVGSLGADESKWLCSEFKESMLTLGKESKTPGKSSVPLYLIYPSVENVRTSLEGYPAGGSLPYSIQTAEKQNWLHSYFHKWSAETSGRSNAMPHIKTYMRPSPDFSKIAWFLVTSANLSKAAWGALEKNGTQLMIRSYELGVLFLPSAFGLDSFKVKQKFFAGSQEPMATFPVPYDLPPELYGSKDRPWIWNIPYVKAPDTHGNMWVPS
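Recombinant human Tdp1 (E. coli-expressed, 1 nM final) preincubated with compounds 15 min at room temperature, then 5'-biotin/3'-phosphotyrosine-FITC DNA substrate (15 nM final) added for 5 min. AlphaScreen beads (10 ug/ml final) added 10 min; cleavage lowers signal.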
DT40 TDP1 no CPT: qHTS for Inhibitors of human tyrosyl-DNA phosphodiesterase 1 (TDP1): qHTS in cells in absence of CPT; DT40 Tdp1-/- hTDP1 cells, no CPT, ATP luminescence, 48 h; Potency, µM (top dose mostly 46.2 µM), for the others: top-dose activity change, negative = growth inhibition, hits mostly inhibitors; 420,000 compounds, 15% hits; also: potency is read from the fitted curve at half-maximal effect; nearly all actives have a fitted effect of over 55% in size
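Readout: luminescence from CellTiter-Glo after 30 min in the dark at RT. Cells: DT40 Tdp1-/- with stable hTDP1, 400/well. Exposure: compounds alone, ≥48 hr, 37 °C.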
* marks the source's active call; other numbers are inactive results; ? = inconclusive; / = no result shown. This is a sample that favours compounds with a hit; in the whole collection about 18% have one here. Unless noted, calls follow the shape of the dose curve; as a rule, active = well fitted curve in the direction sought with a large enough effect; inconclusive = small, poorly fitted or top-dose-only effect, or another doubt; inactive = no such curve, though single readings can be large; an effect the other way counts as inactive or inconclusive. % is scaled to controls: 0 for no effect and ±100 for the full control effect.

SMILES	CtBP-E1A inh	TDP1 cell CPT	Six1-Eya2 blk	IL1B secr inh	TDP1 block	DT40 TDP1 no CPT
COc1ccccc1P(=O)(Cc1ccccc1[N+](=O)[O-])c1ccccc1 (stereo not drawn)	3	?	1	-10	/	15µM*
CCSc1nc2ccccc2c(OCc2cc(C(=O)OC)ccc2OC)c1C(=O)OC	/	18µM*	/	/	-5%	?
CN1CCN(c2ccccc2NS(=O)(=O)c2ccc3c(c2)CCN3C(=O)C2CCC2)CC1	-5	15µM*	-5	-9	/	?
Cc1cccc(N2CCN(S(=O)(=O)c3cccs3)CC2)c1C	-13	0%	-12	?	/	4%
O=C(CN1CCN(C(C(=O)Nc2cc(C(F)(F)F)ccc2Cl)c2ccccc2)CC1)NC1CC1 (stereo not drawn)	-14	21µM*	3	0	/	?
Clc1ccc(CN2C3=NCCN3c3ccccc32)cc1	-9	13µM*	-7	?	3%	?
Cc1cc(C(=O)OC(C(=O)Nc2cccc(C(F)(F)F)c2)c2ccccc2)c(C)o1 (stereo not drawn)	4	?	-1	0	3%	21µM*
COc1ccccc1-c1c(C)oc2c(CN3CCCC(C)C3)c(O)ccc2c1=O (stereo not drawn)	-4	-9%	-3	-11	/	?
COc1cc(NC(=O)c2cc(S(=O)(=O)N3CCCCC3)ccc2N2CCOCC2)cc(OC)c1OC	1	1%	-7	-11	/	-1%
CC1CC(C)(C)NC(=O)O1 (stereo not drawn)	6	-5%	-1	25	3%	-8%
COc1ccccc1-n1cc(CN2CCc3onc(-c4ccc(Br)cc4)c3C2=O)nn1	0	?	-4	-24	/	?
COc1ccc(-n2c(=O)c3c4c(sc3n(Cc3cc(C)ccc3C)c2=O)CN(C(C)=O)CC4)c(OC)c1	/	?	/	/	4%	23µM*
COc1ccc(C(C(=O)NCc2ccccc2)n2c(-c3ccncc3)nc3ccccc32)cc1 (stereo not drawn)	-14	?	-1	-9	/	?
C/C=C1\NC(=O)[C@H](C)NC(=O)[C@@H](NC(=O)[C@@H](Cc2ccc(O)cc2)NC(=O)[C@@H](NC(=O)/C(C)=C/C)C(C)C)[C@@H](C)OC(=O)[C@H](CCCCc2ccc(O)cc2)NC(=O)[C@@H](CCC(=O)OC)NC1=O	3	-2%	0	25	/	3%
O=c1c(=O)n(CCO)n(CCO)c(=O)n1CCO	-3	13%	3	0	/	1%
CC(=O)c1ccc(OCCCC(=O)Nc2ccc(Cl)c(S(=O)(=O)N3CCOCC3)c2)cc1	/	16µM*	-5	29	/	21µM*
CCOc1ccc2nc(SCC(=O)NC(=O)C(C)C)sc2c1	4	7%	6	12	0%	-6%
Cc1ccc2[nH]c(CN3CCC(CO)(CC4CCCCO4)CC3)c(C)c2c1 (stereo not drawn)	-19	?	-20	-113*	3%	?
O=C(COc1ccc(Nc2ccccc2)cc1)Nc1ccncc1	-24	?	-14	?	/	16µM*
Cc1cc(C)c(NC(=O)CN(c2ccccc2)S(=O)(=O)N(C)C)c(C)c1	6	-15%	5	2	-4%	-11%
CCc1cccc(C)c1Nc1c(-c2ccc(F)cc2)nc2sccn12	/	?	/	/	8%	?
